In ChEMBL document CHEMBL1961873, “Compounds: GSK PKIS; Assays: Nanosyn kinase panel” (2012) one finds inhibition data, which are given here for seven molecules.

The term inhibition denotes the relative decrease from the control value, in per cent.

Experiment [1] deals with Tyrosine-protein kinase CSK (Homo sapiens) (UniProt P41240). To be noted: at 1 µM.
Experiment [2] concerns the target T1, Discoidin domain-containing receptor 2 (Homo sapiens) (UniProt Q16832).
T1 sequence (whole entry): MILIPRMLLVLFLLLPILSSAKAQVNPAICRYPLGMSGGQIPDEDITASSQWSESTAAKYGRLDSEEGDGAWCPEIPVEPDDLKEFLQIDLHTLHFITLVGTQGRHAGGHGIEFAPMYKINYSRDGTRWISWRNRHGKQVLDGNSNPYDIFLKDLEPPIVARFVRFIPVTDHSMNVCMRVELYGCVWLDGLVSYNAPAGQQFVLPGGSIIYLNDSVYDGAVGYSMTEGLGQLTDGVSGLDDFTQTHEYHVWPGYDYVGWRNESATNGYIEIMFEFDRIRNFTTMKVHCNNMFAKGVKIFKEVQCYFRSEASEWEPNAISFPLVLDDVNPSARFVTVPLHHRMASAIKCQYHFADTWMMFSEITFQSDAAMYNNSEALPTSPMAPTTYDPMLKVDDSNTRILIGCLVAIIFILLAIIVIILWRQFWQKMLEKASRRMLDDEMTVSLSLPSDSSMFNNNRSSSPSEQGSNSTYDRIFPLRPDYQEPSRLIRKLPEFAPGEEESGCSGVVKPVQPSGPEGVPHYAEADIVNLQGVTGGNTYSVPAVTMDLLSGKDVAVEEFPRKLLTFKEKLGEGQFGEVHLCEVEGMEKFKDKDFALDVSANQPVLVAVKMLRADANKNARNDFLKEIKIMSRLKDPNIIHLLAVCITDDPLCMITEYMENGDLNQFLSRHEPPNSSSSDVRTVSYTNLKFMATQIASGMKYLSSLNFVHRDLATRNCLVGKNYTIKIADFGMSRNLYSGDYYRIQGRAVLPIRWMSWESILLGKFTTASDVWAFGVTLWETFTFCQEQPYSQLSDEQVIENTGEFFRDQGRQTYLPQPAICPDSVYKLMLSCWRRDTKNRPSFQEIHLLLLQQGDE
To be noted: at 0.1 µM.

The target of experiment [3] is T1, Discoidin domain-containing receptor 2 (Homo sapiens). The note with it: at 1 µM.
Experiment [4] addresses Epidermal growth factor receptor (Homo sapiens) (UniProt P00533). The note with it: at 0.1 µM.
The target is the same in experiment [5]. The note with it: at 1 µM.
Experiment [6] has as its system Epidermal growth factor receptor (Homo sapiens), P00533 [L858R]. The note with it: at 0.1 µM.
Experiment [7] has the same test system. The note with it: at 1 µM.
Experiment [8] deals with Epidermal growth factor receptor (Homo sapiens), P00533 [L861Q]. The note with it: at 0.1 µM.
For experiment [9] the test system is unchanged. The note with it: at 1 µM.
In experiment [10] the test system is Epidermal growth factor receptor (Homo sapiens), P00533 [T790M]. The note with it: at 0.1 µM.
The test system is the same in experiment [11]. To be noted: at 1 µM.
In experiment [12] the test system is Epidermal growth factor receptor (Homo sapiens), P00533 [L858R,T790M]. The note with it: at 0.1 µM.
Experiment [13] has the same test system. The note with it: at 1 µM.
The target of experiment [14] is Ephrin type-A receptor 2 (Homo sapiens) (UniProt P29317). To be noted: at 0.1 µM.
The target is the same in experiment [15]. The note with it: at 1 µM.
In experiment [16] the target is T2, Ephrin type-A receptor 3 (Homo sapiens) (UniProt P29320).
T2 sequence (whole entry): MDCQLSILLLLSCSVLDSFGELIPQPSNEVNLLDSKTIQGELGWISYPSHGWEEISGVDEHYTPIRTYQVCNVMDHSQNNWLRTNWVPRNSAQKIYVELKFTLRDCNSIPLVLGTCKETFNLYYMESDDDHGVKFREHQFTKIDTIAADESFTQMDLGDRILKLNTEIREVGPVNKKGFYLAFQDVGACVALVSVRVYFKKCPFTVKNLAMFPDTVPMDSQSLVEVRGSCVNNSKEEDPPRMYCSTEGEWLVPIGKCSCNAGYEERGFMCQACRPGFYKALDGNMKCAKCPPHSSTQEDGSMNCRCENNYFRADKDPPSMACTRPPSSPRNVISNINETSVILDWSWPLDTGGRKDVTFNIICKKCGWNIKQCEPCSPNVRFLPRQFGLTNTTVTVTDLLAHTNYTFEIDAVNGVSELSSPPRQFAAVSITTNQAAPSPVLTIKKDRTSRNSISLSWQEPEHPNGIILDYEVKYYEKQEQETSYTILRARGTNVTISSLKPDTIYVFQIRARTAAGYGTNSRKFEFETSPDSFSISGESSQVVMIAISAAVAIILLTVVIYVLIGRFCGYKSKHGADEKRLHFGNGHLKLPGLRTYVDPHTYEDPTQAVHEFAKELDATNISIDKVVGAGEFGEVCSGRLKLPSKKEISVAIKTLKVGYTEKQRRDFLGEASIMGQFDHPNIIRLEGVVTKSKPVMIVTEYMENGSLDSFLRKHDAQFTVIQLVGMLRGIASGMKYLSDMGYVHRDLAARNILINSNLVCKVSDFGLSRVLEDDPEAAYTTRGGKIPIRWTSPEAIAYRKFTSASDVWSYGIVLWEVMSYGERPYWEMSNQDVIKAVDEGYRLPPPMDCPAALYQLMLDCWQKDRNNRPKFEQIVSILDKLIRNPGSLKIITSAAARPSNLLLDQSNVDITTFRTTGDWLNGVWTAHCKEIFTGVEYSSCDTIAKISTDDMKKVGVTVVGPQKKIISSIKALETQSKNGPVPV
To be noted: at 0.1 µM.

Experiment [17] has as its target T2, Ephrin type-A receptor 3 (Homo sapiens). The note with it: at 1 µM.
Experiment [18] addresses Ephrin type-A receptor 4 (Homo sapiens) (UniProt P54764). The note with it: at 0.1 µM.
Experiment [19] shares this target. The note with it: at 1 µM.
The target of experiment [20] is T3, Ephrin type-B receptor 2 (Homo sapiens) (UniProt P29323).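 Also: reported as mean inhibition of EPHB2, from the GSK PKIS dataset.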
T3 sequence (whole entry): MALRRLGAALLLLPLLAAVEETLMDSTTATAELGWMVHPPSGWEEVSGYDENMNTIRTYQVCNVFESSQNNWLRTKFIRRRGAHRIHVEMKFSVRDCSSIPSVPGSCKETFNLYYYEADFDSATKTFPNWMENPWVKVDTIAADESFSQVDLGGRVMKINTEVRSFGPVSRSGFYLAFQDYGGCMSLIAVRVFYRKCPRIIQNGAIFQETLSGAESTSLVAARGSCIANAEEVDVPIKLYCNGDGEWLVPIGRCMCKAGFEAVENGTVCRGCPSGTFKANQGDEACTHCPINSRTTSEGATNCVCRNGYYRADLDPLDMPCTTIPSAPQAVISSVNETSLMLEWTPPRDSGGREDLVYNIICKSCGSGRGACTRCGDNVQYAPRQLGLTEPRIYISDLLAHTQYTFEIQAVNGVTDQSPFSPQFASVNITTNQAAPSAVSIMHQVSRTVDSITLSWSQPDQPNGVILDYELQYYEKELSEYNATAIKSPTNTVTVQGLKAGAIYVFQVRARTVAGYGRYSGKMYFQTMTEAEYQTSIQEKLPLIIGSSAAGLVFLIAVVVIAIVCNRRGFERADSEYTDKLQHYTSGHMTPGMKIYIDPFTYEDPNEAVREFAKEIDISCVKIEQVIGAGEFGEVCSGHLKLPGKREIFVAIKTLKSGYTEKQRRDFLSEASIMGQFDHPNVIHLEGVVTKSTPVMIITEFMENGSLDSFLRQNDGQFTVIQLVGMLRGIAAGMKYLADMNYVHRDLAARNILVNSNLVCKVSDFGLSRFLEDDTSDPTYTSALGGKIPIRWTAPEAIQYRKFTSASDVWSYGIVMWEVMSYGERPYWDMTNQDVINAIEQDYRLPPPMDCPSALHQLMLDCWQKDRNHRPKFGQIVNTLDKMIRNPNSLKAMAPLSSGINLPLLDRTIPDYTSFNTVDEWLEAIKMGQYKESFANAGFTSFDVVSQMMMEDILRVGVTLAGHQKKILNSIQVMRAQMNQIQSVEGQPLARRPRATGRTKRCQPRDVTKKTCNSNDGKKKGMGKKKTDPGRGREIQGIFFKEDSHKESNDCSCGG
To be noted: at 0.1 µM.

Sequence of Epidermal growth factor receptor (Homo sapiens), P00533 [L858R,T790M] (P00533 whole entry T790M/L858R, looked up): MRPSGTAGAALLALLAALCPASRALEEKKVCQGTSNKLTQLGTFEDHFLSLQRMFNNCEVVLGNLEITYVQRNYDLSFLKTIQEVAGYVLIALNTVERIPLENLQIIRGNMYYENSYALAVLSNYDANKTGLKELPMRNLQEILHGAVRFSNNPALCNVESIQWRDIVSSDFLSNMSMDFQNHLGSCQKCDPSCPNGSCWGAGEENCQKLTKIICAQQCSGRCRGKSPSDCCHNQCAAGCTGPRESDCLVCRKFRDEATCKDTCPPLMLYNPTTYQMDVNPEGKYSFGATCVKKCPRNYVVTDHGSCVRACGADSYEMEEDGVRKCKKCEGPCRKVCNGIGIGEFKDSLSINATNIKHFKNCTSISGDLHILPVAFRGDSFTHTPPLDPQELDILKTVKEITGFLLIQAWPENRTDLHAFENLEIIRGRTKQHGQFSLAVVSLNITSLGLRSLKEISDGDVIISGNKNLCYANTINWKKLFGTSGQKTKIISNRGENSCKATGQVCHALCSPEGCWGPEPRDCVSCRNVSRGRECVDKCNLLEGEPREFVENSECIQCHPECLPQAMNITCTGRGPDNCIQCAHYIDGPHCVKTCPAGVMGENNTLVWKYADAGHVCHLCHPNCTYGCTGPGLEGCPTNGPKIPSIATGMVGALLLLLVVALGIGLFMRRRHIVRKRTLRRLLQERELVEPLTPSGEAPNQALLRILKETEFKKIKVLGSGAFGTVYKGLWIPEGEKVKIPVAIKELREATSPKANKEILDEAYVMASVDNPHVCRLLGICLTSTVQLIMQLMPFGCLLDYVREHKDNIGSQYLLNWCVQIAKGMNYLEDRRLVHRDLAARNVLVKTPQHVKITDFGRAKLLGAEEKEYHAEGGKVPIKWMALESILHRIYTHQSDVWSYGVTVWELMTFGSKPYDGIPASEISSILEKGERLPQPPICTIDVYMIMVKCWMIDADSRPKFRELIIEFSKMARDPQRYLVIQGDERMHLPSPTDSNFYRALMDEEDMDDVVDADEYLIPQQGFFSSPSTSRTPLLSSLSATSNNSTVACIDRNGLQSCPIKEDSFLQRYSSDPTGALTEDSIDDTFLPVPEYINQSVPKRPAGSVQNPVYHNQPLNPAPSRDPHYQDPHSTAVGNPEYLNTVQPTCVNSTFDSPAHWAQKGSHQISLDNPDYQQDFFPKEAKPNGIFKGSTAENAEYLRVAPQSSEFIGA
Sequence of Tyrosine-protein kinase CSK (Homo sapiens) (P41240 2-450 limits assumed): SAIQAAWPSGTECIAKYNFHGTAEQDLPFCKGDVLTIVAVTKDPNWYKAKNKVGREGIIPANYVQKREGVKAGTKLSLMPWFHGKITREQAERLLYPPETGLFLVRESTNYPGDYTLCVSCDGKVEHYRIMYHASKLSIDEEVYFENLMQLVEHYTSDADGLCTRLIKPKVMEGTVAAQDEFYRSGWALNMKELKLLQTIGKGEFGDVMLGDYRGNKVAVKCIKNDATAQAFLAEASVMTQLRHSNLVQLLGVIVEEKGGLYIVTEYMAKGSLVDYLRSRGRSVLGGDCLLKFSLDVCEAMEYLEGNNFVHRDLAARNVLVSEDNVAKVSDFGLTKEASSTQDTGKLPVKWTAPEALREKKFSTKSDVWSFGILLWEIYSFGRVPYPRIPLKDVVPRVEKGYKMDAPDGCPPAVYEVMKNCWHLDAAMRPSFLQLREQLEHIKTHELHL
Sequence of Ephrin type-A receptor 2 (Homo sapiens) (P29317 whole entry): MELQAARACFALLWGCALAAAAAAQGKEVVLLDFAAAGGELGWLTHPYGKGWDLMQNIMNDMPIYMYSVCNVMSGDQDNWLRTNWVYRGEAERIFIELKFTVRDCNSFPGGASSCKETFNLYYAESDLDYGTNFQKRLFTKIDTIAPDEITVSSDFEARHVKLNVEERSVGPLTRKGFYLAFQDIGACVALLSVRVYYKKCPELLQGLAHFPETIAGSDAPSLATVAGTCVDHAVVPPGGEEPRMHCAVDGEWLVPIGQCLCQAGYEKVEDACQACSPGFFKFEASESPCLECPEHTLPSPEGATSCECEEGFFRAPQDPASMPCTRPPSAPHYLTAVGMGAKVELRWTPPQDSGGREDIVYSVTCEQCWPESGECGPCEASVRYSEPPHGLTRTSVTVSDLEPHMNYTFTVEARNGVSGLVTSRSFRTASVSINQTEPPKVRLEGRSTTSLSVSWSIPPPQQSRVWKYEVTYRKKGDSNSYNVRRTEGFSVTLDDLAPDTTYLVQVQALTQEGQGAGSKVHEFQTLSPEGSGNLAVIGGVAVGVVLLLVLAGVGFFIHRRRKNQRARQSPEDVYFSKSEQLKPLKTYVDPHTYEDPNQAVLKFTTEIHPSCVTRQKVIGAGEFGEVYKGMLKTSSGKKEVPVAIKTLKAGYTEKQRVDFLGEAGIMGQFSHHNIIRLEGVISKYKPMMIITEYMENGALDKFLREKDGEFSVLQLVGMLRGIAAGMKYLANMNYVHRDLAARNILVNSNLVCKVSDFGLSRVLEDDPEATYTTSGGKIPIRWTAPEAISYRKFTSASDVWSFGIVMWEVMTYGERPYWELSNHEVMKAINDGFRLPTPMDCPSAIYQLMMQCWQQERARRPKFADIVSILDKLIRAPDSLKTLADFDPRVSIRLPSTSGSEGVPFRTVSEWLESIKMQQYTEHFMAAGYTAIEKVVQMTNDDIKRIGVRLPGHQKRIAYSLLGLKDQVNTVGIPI
Sequence of Ephrin type-A receptor 4 (Homo sapiens) (P54764 whole entry): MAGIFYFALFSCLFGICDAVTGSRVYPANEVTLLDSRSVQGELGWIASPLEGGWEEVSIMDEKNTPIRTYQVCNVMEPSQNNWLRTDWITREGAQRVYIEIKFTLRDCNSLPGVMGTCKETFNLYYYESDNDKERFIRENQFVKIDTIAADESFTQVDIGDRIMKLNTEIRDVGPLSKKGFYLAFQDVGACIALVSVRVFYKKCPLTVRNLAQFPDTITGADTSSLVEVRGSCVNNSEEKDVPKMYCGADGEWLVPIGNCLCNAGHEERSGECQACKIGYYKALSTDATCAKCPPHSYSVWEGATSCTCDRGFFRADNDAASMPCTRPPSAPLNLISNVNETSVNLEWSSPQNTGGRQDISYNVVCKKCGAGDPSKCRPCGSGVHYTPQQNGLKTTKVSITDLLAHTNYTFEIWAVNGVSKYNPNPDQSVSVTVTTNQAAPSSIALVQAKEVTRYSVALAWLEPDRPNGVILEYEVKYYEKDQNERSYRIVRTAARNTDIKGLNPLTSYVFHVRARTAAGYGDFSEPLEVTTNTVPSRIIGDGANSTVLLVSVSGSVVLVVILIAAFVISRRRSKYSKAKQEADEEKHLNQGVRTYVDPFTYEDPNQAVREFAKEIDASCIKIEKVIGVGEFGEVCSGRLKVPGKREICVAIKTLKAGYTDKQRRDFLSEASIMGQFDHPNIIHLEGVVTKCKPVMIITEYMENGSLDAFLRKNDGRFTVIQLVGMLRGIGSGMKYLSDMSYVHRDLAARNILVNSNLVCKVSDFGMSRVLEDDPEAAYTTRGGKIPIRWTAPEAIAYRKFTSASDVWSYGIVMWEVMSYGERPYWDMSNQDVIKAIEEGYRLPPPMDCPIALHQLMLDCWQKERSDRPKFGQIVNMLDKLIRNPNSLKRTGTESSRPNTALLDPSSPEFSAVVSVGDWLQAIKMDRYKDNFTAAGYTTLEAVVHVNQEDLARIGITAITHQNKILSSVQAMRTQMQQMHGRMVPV
Sequence of Epidermal growth factor receptor (Homo sapiens) (P00533 whole entry): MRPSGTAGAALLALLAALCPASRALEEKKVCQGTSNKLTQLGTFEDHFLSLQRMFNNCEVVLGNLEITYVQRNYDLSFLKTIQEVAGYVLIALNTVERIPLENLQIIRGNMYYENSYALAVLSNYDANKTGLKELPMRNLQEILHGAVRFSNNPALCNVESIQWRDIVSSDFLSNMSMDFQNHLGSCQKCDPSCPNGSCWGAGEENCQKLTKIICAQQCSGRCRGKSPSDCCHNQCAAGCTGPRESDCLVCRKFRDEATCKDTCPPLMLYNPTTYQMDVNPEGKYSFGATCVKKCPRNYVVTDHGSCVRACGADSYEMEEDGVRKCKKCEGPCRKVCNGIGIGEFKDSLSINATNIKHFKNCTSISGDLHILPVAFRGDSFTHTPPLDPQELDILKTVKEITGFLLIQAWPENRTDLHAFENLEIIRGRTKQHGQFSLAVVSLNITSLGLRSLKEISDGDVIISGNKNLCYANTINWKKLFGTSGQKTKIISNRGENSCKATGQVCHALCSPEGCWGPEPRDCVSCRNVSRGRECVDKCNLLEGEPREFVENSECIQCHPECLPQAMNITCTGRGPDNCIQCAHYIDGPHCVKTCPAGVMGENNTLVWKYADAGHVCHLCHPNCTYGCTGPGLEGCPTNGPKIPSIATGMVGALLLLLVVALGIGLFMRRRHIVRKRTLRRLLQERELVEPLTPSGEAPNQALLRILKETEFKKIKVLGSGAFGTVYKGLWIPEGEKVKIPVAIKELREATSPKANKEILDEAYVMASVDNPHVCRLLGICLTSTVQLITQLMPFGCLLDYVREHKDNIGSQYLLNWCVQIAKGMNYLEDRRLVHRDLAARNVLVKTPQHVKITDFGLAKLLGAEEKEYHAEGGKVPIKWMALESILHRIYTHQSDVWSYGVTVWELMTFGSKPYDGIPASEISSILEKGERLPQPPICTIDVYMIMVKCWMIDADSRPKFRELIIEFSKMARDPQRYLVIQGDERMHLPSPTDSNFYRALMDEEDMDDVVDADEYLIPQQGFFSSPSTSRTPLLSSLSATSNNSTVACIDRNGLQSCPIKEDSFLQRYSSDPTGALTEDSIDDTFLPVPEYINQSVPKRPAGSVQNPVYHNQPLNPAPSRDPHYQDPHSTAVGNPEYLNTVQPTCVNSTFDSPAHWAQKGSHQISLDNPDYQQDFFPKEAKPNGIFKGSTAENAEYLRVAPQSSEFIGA

On to `CCn1c(-c2nonc2N)nc2c(C#CC(C)(C)O)ncc(OC[C@@H]3CCCN3)c21`, for which the inhibition is -0.82% in experiment [1]; 1.15% in [2]; 2.67% in [3]; -1.23% in [4]; 1.8% in [5]; -0.72% in experiment [6]. Also, the inhibition in [7] was 2.58%; in experiment [8], -0.11%; in [9] it was -1.31%; in experiment [10], -0.72%; in experiment [11] it was -0.11%; in experiment [12], 4.31%. Further, the inhibition in [13] was -0.19%; in experiment [14], 1.83%; in [15], 0.02%; in experiment [16] it was 0.32%; in [17], -1.12%; in experiment [18], -0.1%. Also, the inhibition is 2.58% in experiment [19] and -7.23% in experiment [20].

On to `CCn1c(-c2nonc2N)nc2c(C#CCN)ncc(OCCCN)c21`, for which the inhibition in experiment [1] is 2.55%; in experiment [2] it was 3.32%; in experiment [3], 3.8%; in [4] it was 2.15%; in experiment [5] it was 8.32%; in [6] it was 2.24%. Moreover, the inhibition in [7] is 5.46%; in experiment [8] it was -0.07%; in [9], 9.43%; in [10], -0.87%; in [11], 5.94%; in experiment [12], 3.07%. In addition, the inhibition in [13] is 5.28%; in experiment [14], 5.32%; in [15], 1.78%; in experiment [16], -2.35%; in [17] it was -1%; in [18] it was -3.41%. Further, the inhibition in [19] was 3.82%; in experiment [20], -6%.

For `Cc1cc(-c2ccco2)cc(C)c1/C=C/c1cncc(-c2nn[nH]n2)c1`, the inhibition in experiment [1] is 3.48%; in [2] it was -0.16%; in [3], 0.34%; in experiment [4] it was 3.32%; in [5], 6.27%; in experiment [6], 0.25%. Further, the inhibition was 0.27% in [7]; -0.29% in [8]; 2.11% in experiment [9]; 1.06% in experiment [10]; 1.13% in experiment [11]; -2.33% in [12]. Moreover, the inhibition in [13] was 0.17%; in [14] it was 1.36%; in [15], 1.78%; in experiment [16], -0.31%; in experiment [17] it was 0.86%; in experiment [18], 1.64%. In addition, the inhibition in [19] was 3.95%; in experiment [20] it was -9.41%.

`NC(=O)c1sc(-n2cnc3cc(C(F)(F)F)ccc32)cc1OCc1ccccc1Br`: the inhibition in experiment [1] is -1.04%; in [2], 1.02%; in experiment [3] it was 1.34%; in experiment [4], 3.48%; in [5] it was 6.56%; in experiment [6], -1.95%. The inhibition in experiment [7] was 0.99%; in experiment [8], 1.64%; in [9] it was 1.19%; in [10] it was 0.21%; in experiment [11], 0.23%; in experiment [12], -0.11%. The inhibition is -0.24% in experiment [13]; 2.18% in experiment [14]; 0.32% in experiment [15]; 3.31% in [16]; 1.36% in experiment [17]; 4.57% in experiment [18]. Moreover, the inhibition was 8.16% in experiment [19] and -4.03% in [20].

On to `NS(=O)(=O)c1ccc(-c2ccc3c(NC(=O)C4CC4)n[nH]c3c2)cc1`, for which the inhibition in experiment [1] was determined as 2.04%; in [2], 0.39%; in experiment [3], 1.56%; in experiment [4] it was 1.61%; in [5] it was 5.25%; in [6], 0.79%. Moreover, the inhibition in [7] is 1.74%; in experiment [8], 2.23%; in experiment [9], -1.61%; in experiment [10], 0.83%; in experiment [11] it was -0.38%; in experiment [12], -1.39%. The inhibition in experiment [13] is 1.78%; in [14], 3%; in experiment [15], 1.18%; in [16] it was 2.34%; in experiment [17], 2.31%; in [18], 4.83%. Besides, the inhibition in [19] came to 1.43%; in experiment [20], 7.57%.

Regarding `NS(=O)(=O)c1ccc(N/C=C2\C(=O)Nc3ccc4ncsc4c32)cc1`, the inhibition in experiment [1] was determined as 3.86%; in [2] it was 1.19%; in experiment [3] it was 3.5%; in experiment [4], 2.49%; in experiment [5], 5.22%; in [6], 4.28%. Moreover, the inhibition in experiment [7] is 5.3%; in experiment [8] it was 2.44%; in experiment [9] it was 3.42%; in experiment [10] it was 0.93%; in experiment [11] it was 0.85%; in experiment [12] it was 4.07%. Besides, the inhibition in [13] was determined as 3.15%; in [14], 1.01%; in experiment [15] it was 1.66%; in experiment [16], 3.37%; in experiment [17], 6.86%; in [18], 8.05%. The inhibition was determined as 22.4% in experiment [19] and 9.09% in [20].

As to `Nc1nonc1-c1nc2cnccc2n1C1CCCCC1`, the inhibition was -6.81% in [1]; 0.11% in experiment [2]; 1.77% in [3]; 1.9% in [4]; 7.55% in [5]; 0.62% in experiment [6]. In addition, the inhibition in experiment [7] is 0.1%; in experiment [8], -0.81%; in experiment [9] it was -3.23%; in [10] it was -2.97%; in experiment [11], -2.94%; in experiment [12], -0.65%. Besides, the inhibition was -0.53% in experiment [13]; -4.45% in [14]; -4.85% in experiment [15]; -7.25% in experiment [16]; -1.98% in experiment [17]; -4.61% in experiment [18]. Further, the inhibition was -3.51% in [19] and -7.08% in experiment [20].
